CHRM1 agonist = agonists of human M1 muscarinic receptor; 360,000 tested, 0.33% active; CHO-K1 hM1, Fluo-8 calcium fluorescence, agonist mode; 0% DMSO, 100% acetylcholine EC100; activation, % at 3 µM;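 active = activation above the run's mean compound activation plus 3 SD, cut at about 16% in these data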;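 also: peak over basal fluorescence ratio within a 140 s kinetic read after compound addition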
Target sequence (P11229 whole entry, looked up): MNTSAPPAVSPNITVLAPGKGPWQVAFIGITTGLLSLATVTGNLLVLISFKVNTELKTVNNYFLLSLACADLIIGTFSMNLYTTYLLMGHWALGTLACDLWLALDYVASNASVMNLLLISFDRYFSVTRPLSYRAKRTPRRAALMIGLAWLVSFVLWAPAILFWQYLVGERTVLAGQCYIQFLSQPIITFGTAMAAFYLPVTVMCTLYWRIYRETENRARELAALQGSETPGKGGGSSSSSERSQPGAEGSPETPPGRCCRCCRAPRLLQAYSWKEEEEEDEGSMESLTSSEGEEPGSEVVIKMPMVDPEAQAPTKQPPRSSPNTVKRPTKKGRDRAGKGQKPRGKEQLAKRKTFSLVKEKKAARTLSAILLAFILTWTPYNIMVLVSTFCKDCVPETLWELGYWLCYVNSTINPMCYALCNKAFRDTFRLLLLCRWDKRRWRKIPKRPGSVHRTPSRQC
CHRM1 PAM = positive allosteric modulators of human M1 muscarinic receptor; P11229; CHO-K1 hM1, Fluo-8 calcium fluorescence, ACh EC20; 0% = ACh EC20, 100% = maximal ACh; activation, % at 3 µM; 360,000 tested, 0.088% active; AID 588819; in the data active = activation above about 19%, passing the limit was not always enough
CHO-K1 Ca ag = M1 agonist counterscreen hit in parental CHO-K1 cells; activation, % at 3 µM; 360,000 tested, 0.48% active; AID 602248; Fluo-8 calcium fluorescence; scaled to maximal ATP response, vehicle zero; in the data active = activation above about 15%;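 also: untransfected CHO-K1 host cells lacking M1 receptor as counterscreen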
M1 antag = human CHRM1 antagonism | P11229 | CHO-K1 hM1, Fluo-8 calcium fluorescence, ACh EC80 antagonist | inhibition, % at 3 µM | 360,000 tested, 1.3% active;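 active = percent inhibition above its own plate's cutoff, namely the mean of that plate's compound wells plus 3 SD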;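 also: peak over basal fluorescence ratio during 140 s after agonist addition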
CHO-K1 Ca antag = counter-screen for M1 antagonists: effect in parental CHO-K1 cells. inhibition, % at 3 µM. 360,000 tested, 0.6% active. ATP-induced calcium, Fluo-8 fluorescence;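 active = inhibition above a per-plate cutoff, the plate's mean sample inhibition plus 3 SD, cut at about 24% in these data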
CHO-K1 Ca PAM = M1 PAM counterscreen hit in parental CHO-K1 cells; ATP EC20, Fluo-8 calcium fluorescence; 0% at ATP EC20, 100% at ATP max; activation, % at 3 µM; 360,000 tested, 0.02% active; AID 602247;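 active = activation above the run cutoff, the mean activation of all test compounds plus 3 SD, cut at about 40% in these data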;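 also: peak over basal fluorescence ratio in a 140 s read after ATP addition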
Numbers stand for hits; 0 = inactive. An excerpt weighted towards active compounds, which were near 2.4% of everything screened.

SMILES	CHRM1 agonist	CHRM1 PAM	CHO-K1 Ca ag	M1 antag	CHO-K1 Ca antag	CHO-K1 Ca PAM
CC(CNS(=O)(=O)c1ccc2c(c1)NC(=O)CCS2)c1ccccc1 (stereo not given)	0	0	18	0	0	0
Cc1ccc2c(c1)NC(=O)C(CC(=O)NCCCN1CCCCC1C)O2 (stereo not given)	0	0	0	0	0	0
COc1ccccc1CNC(=O)c1ccc2ccccc2n1	0	0	0	0	0	0
CN(C(=O)CSc1nc2ccccc2c(=O)n1C)C1CCS(=O)(=O)C1 (stereo not given)	0	0	0	0	0	0
COc1ccc(O)c(/C=N/n2c(-c3ccco3)csc2=Nc2cccnc2)c1	0	0	0	0	28	0
CSc1nc2c(c(=O)[nH]1)C(c1ccc(Br)cc1)CC(=O)N2 (stereo not given)	0	0	16.1	0	0	0
CCOc1ccc(CN(C)CC(=O)Nc2ccc(N3CCOCC3)cc2)cc1OC	0	0	16	0	0	0
O=[N+]([O-])c1ccc(N2CCN(Cc3ccccc3)CC2)s1	0	0	0	0	0	0
O=C(CCN1C(=O)/C(=C/C=C/c2ccccc2)SC1=S)Nc1nccs1	0	0	0	0	25.8	0
CN1/C(=C\C=C2/SC(=S)NC2=O)C(C)(C)c2ccccc21	57.4	0	71.9	61.9	59.1	0
CC1(C)CC(=O)C2=C(C1)OC(N)=C(C#N)C2c1cc2c(cc1[N+](=O)[O-])OCO2 (stereo not given)	0	0	0	38.1	0	0
O=S(=O)(c1cc(F)ccc1F)N1CCN(c2ccccn2)CC1	0	0	0	0	0	0
COc1cccc(C(NC(C)=O)c2nc(-c3cccc(O)c3)cs2)c1 (stereo not given)	0	0	0	0	0	0
Cc1ccc(NC(=S)NC2CCCCC2)cc1S(=O)(=O)N(C)C	0	0	0	0	0	0
Cc1[nH][nH]c(=O)c1C(c1c(C)[nH][nH]c1=O)c1cn(Cc2ccc(Cl)c(Cl)c2)c2ccccc12	20.3	0	0	0	0	0
N#Cc1cccc(NC(=O)CSc2ccc3c4c(cccc24)C(=O)c2ccccc2-3)c1	44	0	0	32	0	0
O=C(NC(=S)NCCC1=CCCCC1)c1ccccc1Br	0	0	0	0	0	0
Cc1noc(C)c1NC(=O)N(C)C[C@H]1OCCCC[C@@H](C)Oc2ccc(NC(=O)c3ccccc3)cc2C(=O)N([C@H](C)CO)C[C@@H]1C	17	0	0	0	0	0
O=C(Nc1ccc(F)cc1)N1CCOCC1	0	0	0	0	0	0
NC(=O)C1CCN(c2ccc(S(=O)(=O)N3CCC(Cc4ccccc4)CC3)cn2)CC1	0	0	19	0	0	0
O=C1C2CCCCN2C(=O)N1CCCCN1CCN(c2ccc([N+](=O)[O-])cc2)CC1 (stereo not given)	0	0	16	0	0	0
O=C(Nc1ccc(Cl)cc1)C1Cc2c(-c3ccccc3)ccnc2O1 (stereo not given)	0	0	0	0	0	0
O=C(O)c1ccc(CSc2nc3ccc(NC(=O)c4ccccc4C(=O)O)cc3s2)cc1	0	0	0	0	0	0
COc1ccccc1NC(=O)CSc1nnc(C2CCCCC2)o1	0	0	0	0	23.7	0
Cc1noc(C)c1NC(=O)N(C)C[C@H]1OCCCC[C@@H](C)Oc2ccc(NC(=O)Nc3ccc(F)cc3)cc2C(=O)N([C@@H](C)CO)C[C@H]1C	0	0	0	0	0	0
SMILES	CHRM1 agonist	CHRM1 PAM	CHO-K1 Ca ag	M1 antag	CHO-K1 Ca antag	CHO-K1 Ca PAM
Cc1cccc2c(N=NC(=O)c3ccc(NS(=O)(=O)c4cccs4)cc3)c(O)[nH]c12	0	0	0	37	0	0
CCN1/C(=C/c2ccc3cc(C)ccc3[n+]2CC)Sc2ccccc21	46.6	0	36.0	66.3	57.9	0
CCC(=O)Nc1cccc(NC(=S)NC(=O)Cc2ccccc2)c1	0	0	0	0	0	0
CN1/C(=C\C=N\O)C(C)(C)c2ccccc21	0	0	0	0	0	0
O=C(Nc1ccc(-c2nc3ccc(NC(=O)c4cccs4)cc3[nH]2)cc1)c1cccs1	0	0	0	38	0	0
COCCCNc1nc(N)c([N+](=O)[O-])c(NCc2ccccc2)n1	0	0	0	0	0	0
COc1ccc(C2(C)NC(=O)N(CC(=O)N3CCc4ccccc43)C2=O)cc1OC (stereo not given)	0	0	0	0	0	0
CC(C)N(C(=O)COC(=O)c1cccnc1Cl)c1ccccc1	0	32	0	0	0	0
COc1cc(C2NC(=O)c3ccccc3O2)ccc1OC(C)C (stereo not given)	0	0	0	0	25	0
Cc1ccc(/C=C2\SC(=S)N(CCC(=O)N3CCCCC3)C2=O)cc1	0	0	0	0	0	0
COc1cccc(-c2c(C(=O)N/N=C/c3ccco3)nnn2-c2nonc2N)c1	35	0	16	0	0	0
O=C1C2CCCCC2C(=O)N1c1ccc(NC2CCN(Cc3ccccc3)CC2)c([N+](=O)[O-])c1 (stereo not given)	0	0	0	48	0	0
CC(C)NC(=O)N(C)C[C@H]1Oc2ccc(NC(=O)c3ccncc3)cc2C(=O)N([C@H](C)CO)C[C@@H]1C	0	0	0	0	0	0
Cc1cn([C@H]2C[C@H](O)[C@@H](CCC(=O)NCc3cccs3)O2)c(=O)[nH]c1=O	0	0	0	0	24.1	0
CCN(CC)c1ccc(CN2CCCCCC2)cc1	0	0	0	0	0	0
O=S(=O)(c1ccc(Cl)nc1)N1CCC(Cc2ccccc2)CC1	0	0	0	0	0	0
CCC[N+]1(CC#CCC(c2ccccc2)c2ccccc2)CCCCC1	0	0	0	63	0	0
NC(=O)c1ccc[n+]([C@H]2O[C@@H](COP(=O)([O-])OP(=O)(O)OC[C@H]3O[C@@H](n4cnc5c(N)ncnc54)[C@H](O)[C@@H]3O)[C@H](O)[C@@H]2O)c1	27	0	27	0	0	0
O=C(Cc1ccccc1F)Nc1nc(-c2ccc(F)c(F)c2)cs1	0	0	0	0	0	0
Cc1ccc(C(=O)Nc2ccc3c(c2)nc(CCNC(=O)c2ccco2)n3C)cc1	0	0	0	0	0	0
CN(CC(=O)Nc1ccc(Cl)c(Cl)c1)CC(=O)N1CCCCCC1	0	0	0	71	0	0

Compound activity: PubChem BioAssay, The Scripps Research Institute Molecular Screening Center
